The list is not random: actives were taken first. Their share in the collection is about 11%.
USP28 block = human USP28 deubiquitinase inhibition; actives 3% (n = 47,000); purified USP28, Ub-rhodamine cleavage fluorescence, 30 min; Q96RU2; inhibition, % at 25 µM
USP30 block = blocks human USP30 ubiquitin-rhodamine cleavage. Q70CQ3. purified USP30, Ub-rhodamine cleavage fluorescence. inhibition, % at 25 µM. actives 5.3% (n = 47,000)
USP17 inh = inhibitors of human USP17 deubiquitinase; A8MUK1; purified USP17, Ub-rhodamine cleavage fluorescence, 3 h; inhibition, % at 50 µM; actives 6.5% (n = 47,000)
OTUD3 inh = inhibitors of human OTUD3 deubiquitinase; inhibition, % at 25 µM; Q5T2D3; purified OTUD3, Ub-rhodamine fluorescence, 2 h; AID 1645858; actives 0.7% (n = 47,000)
Target sequence (Q5T2D3 whole entry, looked up): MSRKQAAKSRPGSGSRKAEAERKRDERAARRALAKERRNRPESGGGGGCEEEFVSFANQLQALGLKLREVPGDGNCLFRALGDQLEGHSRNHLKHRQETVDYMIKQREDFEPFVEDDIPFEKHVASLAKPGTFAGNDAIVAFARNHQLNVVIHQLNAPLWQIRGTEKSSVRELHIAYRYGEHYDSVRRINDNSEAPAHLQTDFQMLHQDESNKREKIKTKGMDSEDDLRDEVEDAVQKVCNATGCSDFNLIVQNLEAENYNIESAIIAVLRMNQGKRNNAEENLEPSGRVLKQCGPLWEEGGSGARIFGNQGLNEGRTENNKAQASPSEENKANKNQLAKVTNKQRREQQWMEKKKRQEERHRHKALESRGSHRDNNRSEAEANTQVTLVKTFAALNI
* marks the source's active call; other numbers are inactive results. Cut-off read from the data, not from the text of the source: active = inhibition above about 30%; inactive = the rest.

For CCc1cc(C2CCCN2S(=O)(=O)c2ccc3c(c2)OCCN3C(C)=O)on1 (centres undefined) the results were USP28 block 39*, USP30 block -45, USP17 inh 8 and OTUD3 inh 8.
O=C(CC(NCc1ccccc1)C(=O)O)Nc1ccccc1Cl (centres undefined) was read as USP28 block 2, USP30 block 17, USP17 inh 9 and OTUD3 inh 8.
For COc1ccc(NC(=O)Cn2c(=O)n(CCCC(=O)NC3CCCC3)c(=O)c3cc(Cl)ccc32)cc1 the results were USP28 block -22, USP30 block -5, USP17 inh -4 and OTUD3 inh -17.
`COc1ccc(-n2nnc(C(=O)Nc3ccc(F)cc3F)c2C)cc1` gave USP28 block -1, USP30 block 13, USP17 inh 27 and OTUD3 inh -1.
`N#Cc1cccc(NC(=O)Nc2cccn(Cc3ccc(F)cc3)c2=O)c1` gave USP28 block 74*, USP30 block 38*, USP17 inh 74* and OTUD3 inh 4.
`O=C(OCc1c(F)cccc1Cl)c1c2c(nc3ccccc13)CCC2` gave USP28 block 34*, USP30 block 25, USP17 inh 44* and OTUD3 inh 25.
C=C1CCC[C@]2(C)C[C@H]3OC(=O)C(CN(C)Cc4ccccc4)[C@H]3CC12 (some centres undefined) was read as USP28 block 22, USP30 block 30*, USP17 inh 16 and OTUD3 inh 22.
Cc1cc(C(=O)Nc2nnc(CSc3ccccc3)o2)no1 was read as USP28 block 0, USP30 block 7, USP17 inh -4 and OTUD3 inh 1.
COc1ccc(-c2cc(-c3ccc(O)cc3)nc(N)c2C#N)cc1OC was read as USP28 block 73*, USP30 block 50*, USP17 inh 46* and OTUD3 inh 20.
Screening Cc1cccc(NC(=O)Nc2ccc(C)c(C)c2)c1 returned USP28 block 19, USP30 block 31*, USP17 inh 10 and OTUD3 inh 16.
`O=C(/C=C/c1cnc2ccccc2c1)NCc1ccccc1` gave USP28 block 17, USP30 block 41*, USP17 inh 50* and OTUD3 inh 3.
CCN(CC)C(=O)CN1CCC2(CC1)Nc1cc(Cl)ccc1C1=NCCN12 was read as USP28 block 7, USP30 block 11, USP17 inh 10 and OTUD3 inh 4.
Screening O=S1(=O)N=C(N2CCCC(c3nc4ccccc4s3)C2)c2ccccc21 (centres undefined) returned USP28 block -51, USP30 block -252, USP17 inh -62 and OTUD3 inh -64.
`CCc1cc(=O)n(CC(=O)Nc2ccc3c(c2)OCCO3)c2c1c(C)nn2-c1ccc(C)cc1` gave USP28 block 17, USP30 block 32*, USP17 inh 31* and OTUD3 inh 15.
`CCc1ccc(-n2nnc(C(=O)Nc3ccc(F)cc3)c2C)cc1` gave USP28 block 15, USP30 block 32*, USP17 inh 10 and OTUD3 inh 11.
Screening c1csc(-c2nc(Nc3ccc4c(c3)CCC4)c3ccccc3n2)c1 returned USP28 block -40, USP30 block -86, USP17 inh 71* and OTUD3 inh -23.
For COc1ccc(Cl)cc1C(=O)Nc1cnc(N2CCOCC2)nc1 the results were USP28 block -16, USP30 block -15 and OTUD3 inh -8.
`O=C(Nc1ccc(F)cc1)Nc1ccc(NC(=O)c2ccccc2O)cc1` gave USP28 block -3, USP30 block -13, USP17 inh 34* and OTUD3 inh 0.
For O=C(Nc1ccc(F)cc1F)NC1CCN(c2ccccc2)C1=O (centres undefined) the results were USP28 block 45*, USP30 block 5, USP17 inh 73* and OTUD3 inh 12.
`COc1cc(Cl)ccc1Oc1ncnc2sc(C)c(C)c12` gave USP28 block 28, USP30 block 46*, USP17 inh 62* and OTUD3 inh 2.
For CC1(C)Cc2c(sc3nc(Cc4ccccc4)nc(SCc4ccccc4)c23)CO1 the results were USP28 block 4, USP30 block 15, USP17 inh 7 and OTUD3 inh 4.
`COc1ccc(-c2c(C(=O)O)sc3c2NC(=O)CC3c2cc(F)ccc2F)cc1` (centres undefined) gave USP28 block 14, USP30 block 35*, USP17 inh 5 and OTUD3 inh 12.
For COC(=O)Cn1c(=O)c2c(nc3n2CCCN3c2cccc(C)c2)n(C)c1=O the results were USP28 block 0, USP30 block 2, USP17 inh -2 and OTUD3 inh 1.
Screening COc1ccc(CCNC(=O)c2c(N)n(-c3cccc(F)c3)c3nc4ccccc4nc23)cc1 returned USP28 block -26, USP30 block -102, USP17 inh 38* and OTUD3 inh -59.
Screening O=C(CCCCn1c(=O)c2ccccc2n(CC(=O)Nc2ccc(F)c(Cl)c2)c1=O)NCc1ccco1 returned USP28 block 22, USP30 block -6, USP17 inh 70* and OTUD3 inh 26.
Screening c1ccc2cc(Sc3ncnc4c3oc3ccccc34)ccc2c1 returned USP28 block 0, USP30 block 7, USP17 inh 5 and OTUD3 inh 2.
O=C(CCc1ccccc1)Nc1cc(=O)[nH]c2nc(COc3ccccc3)nn12 was read as USP28 block -26, USP30 block -52, USP17 inh -25 and OTUD3 inh -8.
Screening CC(C)(Oc1ccc(Cl)cc1)C(=O)NCc1nnnn1-c1ccc(F)cc1 returned USP28 block 31*, USP30 block 18, USP17 inh 17 and OTUD3 inh 11.
For O=C(Nc1ccccc1)c1ccc(-c2ccccc2)s1 the results were USP17 inh 54* and OTUD3 inh 2.
Screening Cc1cc(OCC(=O)Nc2ccccc2N2CCN(S(C)(=O)=O)CC2)ccc1Cl returned USP28 block -8, USP30 block -14, USP17 inh 0 and OTUD3 inh -7.
Cn1cc(-c2ccccc2NC(=O)c2ccccc2)cn1 was read as USP28 block 11, USP30 block 11, USP17 inh 6 and OTUD3 inh 17.
`CCCc1noc(-c2ccnc(-n3cnc(C(=O)N4CCOCC4)c3)c2)n1` gave USP28 block 14, USP30 block 21, USP17 inh 22 and OTUD3 inh 22.
`CCCc1nc(C2CN(C(=O)c3snnc3CC)CCO2)n[nH]1` (centres undefined) gave USP28 block 3, USP30 block -25, USP17 inh 0 and OTUD3 inh 3.
Screening O=C1C[C@@H]2[C@@H](OC=C[C@H]2O)O1 returned USP28 block -6, USP30 block -155, USP17 inh -26 and OTUD3 inh -4.
`Cc1nc2nc(CNc3ccccc3)nn2c(C)c1Cl` gave USP28 block 47*, USP30 block 21, USP17 inh 13 and OTUD3 inh 9.
